The full list was thinned out, with hits kept by preference.
GIRK2 act – GIRK2 channel activators by thallium flux | P48051 | HEK293 GIRK2/NPY4 cells, thallium flux fluorescence | activation (% efficacy), % for hits at 37.5 µM | 34,000 tested, under 10 active | AID 1259324;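 active = primary screen hit, no activity in plain HEK293 cells, and in GIRK2-only cells above 5% efficacy rising with concentration; inactive = the rest, including fluorescent compounds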;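 also: efficacy is normalized control-subtracted fluorescence 15 s after thallium addition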
Target sequence (P48051 whole entry, looked up): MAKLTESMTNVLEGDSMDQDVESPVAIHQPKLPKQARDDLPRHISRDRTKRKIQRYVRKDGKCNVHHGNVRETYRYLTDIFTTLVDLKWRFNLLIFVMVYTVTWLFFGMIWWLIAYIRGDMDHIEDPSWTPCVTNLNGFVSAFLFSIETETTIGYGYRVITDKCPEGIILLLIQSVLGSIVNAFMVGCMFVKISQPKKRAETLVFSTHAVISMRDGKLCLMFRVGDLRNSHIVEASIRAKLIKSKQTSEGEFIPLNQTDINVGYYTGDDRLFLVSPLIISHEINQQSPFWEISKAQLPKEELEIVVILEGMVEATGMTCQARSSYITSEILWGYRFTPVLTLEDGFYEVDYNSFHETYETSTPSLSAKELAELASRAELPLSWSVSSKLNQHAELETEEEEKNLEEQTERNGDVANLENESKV
AMPAR-TARP mod – GluA2-stargazin AMPA receptor complex modulation; O88602+P19491; HEK293 GluA2+stargazin, membrane potential dye (FDSS), glutamate EC50; hits were called plate by plate, in both directions; calls only at 30 µM; hit rate 3.5% among 40,000;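 active = any of four per-well response measures lying three or more SD from its plate-wide compound average, in either direction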
* hit, by the source's call; i = inactive; nt = no result shown; + = active, no number.

SMILES	GIRK2 act	AMPAR-TARP mod
CCOc1ccc(-n2nnnc2SC(C)C(=O)Nc2ccccc2C#N)cc1 (stereo not given)	nt	+
Cc1cccc2sc(N(CCN3CCOCC3)C(=O)C3CCCCC3)nc12	i	i
COc1cccc(-n2nnc3c(N4CCN(C(=O)Cc5ccc(OC)c(OC)c5)CC4)ncnc32)c1	nt	i
CC1CCN(CC(=O)Nc2ccccc2-c2nc3ccccc3[nH]c2=O)CC1	i	i
CC(C)(C)c1cc(NCCCn2ccnc2)n2ncc(-c3ccccc3)c2n1	i	i
O=S(=O)(NCC1COC2(CCCCC2)O1)c1cccc2ccccc12 (stereo not given)	nt	+
COc1ccc(NC(=O)c2ccc(N3CCCCS3(=O)=O)cc2)cc1Cl	i	i
CCOC(=O)CN1C(=O)CN(C(=O)c2ccccc2)C1=S	nt	+
CN(Cc1nc2ccccc2[nH]1)C(=O)c1ccco1	i	nt
CS(=O)(=O)N1CCCC1C(=O)Nc1nc(-c2ccc3c(c2)CCCC3)cs1 (stereo not given)	i	i
COc1ccc(N(Cc2cccc(C)c2)S(=O)(=O)c2ccc3nncn3c2)cc1	i	+
CC(C)Cc1cnc2c(c1SCC(=O)N(C(C)C)C(C)C)c(=O)n(C)c(=O)n2C	nt	+
CC(C)(C)c1ccc(C(=O)N2CCC3(CC2)CC(=O)c2ccccc2O3)cc1	nt	i
Cc1cc(-c2nnc(NC(=O)c3ccc(S(C)(=O)=O)cc3)o2)nn1C	i	i
CC(=O)Nc1ccc(C(=O)NCCNC(=O)c2sc(-c3ccccc3)nc2C)cc1	i	i
Cc1ccc(S(=O)(=O)CCCC(=O)N(CCN(C)C)c2nc3ccc([N+](=O)[O-])cc3s2)cc1	i	+
Cc1ccc(S(=O)(=O)Nc2nc(CCC(=O)NCc3ccc(F)cc3)cs2)cc1	i	i
O=C1CCS(=O)(=O)N1c1ccc(S(=O)(=O)N2CCc3ccccc32)cc1	i	i
O=C(NCC1(O)CCCC1)Nc1ccc2c(c1)OCO2	i	i
Cc1nc(Nc2ccc(SC(F)F)cc2)nc(N2CCOCC2)c1[N+](=O)[O-]	i	i
CC(Oc1ccccc1)C(=O)Nc1cccc(-c2cnc3n2CCC3)c1 (stereo not given)	i	i
O=C(CS(=O)(=O)Cc1ccccc1)N1CCN(c2nc3c(Cl)cccc3s2)CC1	i	+
CCCNC(=O)CCCCn1c(=O)c2ccccc2n(CC(=O)NCc2ccc(OC)cc2)c1=O	nt	i
Cc1ccc(N2CCCS2(=O)=O)cc1NC(=O)Nc1ccc(Cl)c(Cl)c1	i	i
Cn1c(SCC(=O)Nc2ccccc2Cl)nc2c(-c3ccccc3)c[nH]c2c1=O	i	nt
SMILES	GIRK2 act	AMPAR-TARP mod
Cc1ccc(CN2C(=O)N(c3ccc(C)c(Cl)c3)C3CS(=O)(=O)CC32)cc1 (stereo not given)	i	i
O=S(=O)(c1ccc(Cl)cc1)c1nc(-c2ccco2)oc1NCCN1CCOCC1	i	i
COC(=O)c1ccc(CSc2c(CC(C)C)cnc3c2c(=O)n(C)c(=O)n3C)cc1	nt	i
COc1ccc(C(=O)NCCOc2cc(C)cc(C)c2)c(OC)c1	i	+
Cc1n[nH]c(C)c1S(=O)(=O)N1CCN(c2ccc3nnc(C4CC4)n3n2)CC1	i	+
O=C(Nc1ccccc1)N1CCC2(CC1)NC(=O)N(CCc1ccccc1)C2=O	i	i
O=C(Nc1ccc2c(c1)OCO2)N(Cc1ccccn1)Cc1ccco1	i	nt
CCOc1ccc2ccccc2c1C(=O)NCC(O)(c1ccco1)C1CC1 (stereo not given)	i	+
Brc1ccc(Cn2c(CN3CCCC3)nc3ccccc32)cc1	nt	i
COc1ccc(Br)cc1S(=O)(=O)Nc1cc(Cl)ccc1O	i	+
O=S(=O)(NCC#CCN1CCc2ccccc2C1)c1cccc(Cl)c1	i	i
COc1cc(OC)cc(C2=NC3(CCCC3)N=C2SCC(=O)Nc2ccccc2)c1	i	+
Cc1ccc(NC(=O)c2cc(-c3cccs3)nc3c2c(C)nn3C2CCS(=O)(=O)C2)cc1 (stereo not given)	i	+
COc1ccc2c(=O)c(Oc3ccc(C(=O)Nc4ccccc4OC)cc3)coc2c1	i	i
COc1cccc(C(CNC(=O)c2cccc([N+](=O)[O-])c2C)N2CCOCC2)c1 (stereo not given)	i	+
COc1ccc(S(=O)(=O)NCc2nnnn2-c2ccc(F)cc2)cc1	nt	+
CCOc1ccc(S(=O)(=O)Nc2ccc3c(c2)N(S(=O)(=O)CC)CCC3)cc1C	nt	i
O=C(Nc1ccccc1Cl)c1ccc(=O)n(Cc2ccccc2F)c1	i	i
O=C(CSc1nc(=O)n(CC2CCCO2)c2c1CCCC2)NCc1ccc2c(c1)OCO2 (stereo not given)	i	i
CN1CCN(n2c3c(c(SCC(=O)Nc4ccc5c(c4)OCO5)nc2=O)CCC3)CC1	i	i
CCNc1nc2c(c(=O)n(C)c(=O)n2C)n1CCCOc1ccccc1	i	i
CCSc1nnc(NC(=O)C2CN(c3nc4ccc(OC)cc4s3)C2)s1	i	i
COc1ccc(C2(CNS(=O)(=O)c3c(C)n[nH]c3C)CCCC2)cc1	i	+
CC(C)(C)C(=O)Nc1sc(SCC(=O)NC2CC2)nc1-c1ccccc1	i	i
C=CCNC(=O)CC1Nc2cc(C)c(C)cc2NC1=O (stereo not given)	i	nt
SMILES	GIRK2 act	AMPAR-TARP mod
O=C(NCCc1ccccc1)C(=O)NCc1ccccc1	nt	i
CC(=O)N1CCN(c2ncnc3c2nnn3-c2ccccc2)CC1	i	i
CCOc1cn(-c2ccc(F)cc2)nc1C(=O)N1CCCCC1	i	i
CCOC(=O)c1ccccc1NC(=O)CN1CCCN(Cc2cc(C)ccc2C)S1(=O)=O	i	+
Cn1c(=O)c2c(nc(CN3CCN(c4ccc(F)cc4)CC3)n2CC(=O)C(C)(C)C)n(C)c1=O	i	i
COc1ccc(C)cc1S(=O)(=O)N1CCN(CCO)CC1	i	i
CCN1CCN(c2nc3c(c(=O)n(C)c(=O)n3C)n2CC(O)COc2ccccc2)CC1 (stereo not given)	nt	i
COc1ccc(CCNC(=O)C(=O)c2cn(CC(=O)N3CCOCC3)c3ccccc23)cc1	nt	+
COc1ccc(C)c2sc(N(CCN3CCOCC3)C(=O)c3ccccc3)nc12	nt	i
COc1cc(/C=C/C(=O)NCCCn2cccc2)cc(OC)c1OC	i	+
COc1ccc(CNC(=O)Cn2c(=O)n(CCCCC(=O)NCC(C)C)c(=O)c3ccccc32)cc1	nt	i
CC1Oc2ccccc2OC1C(=O)NCC#CCN1CCc2ccccc2C1 (stereo not given)	i	i
Cn1c(=O)c2c(nc(N3CCN(Cc4ccccc4)CC3)n2CC(O)COc2ccc(Cl)cc2)n(C)c1=O (stereo not given)	nt	+
COc1ccc(OC)c(CCN2CC(=O)N(c3ccccc3)C3CS(=O)(=O)CC32)c1 (stereo not given)	i	i
CCCOc1cn(-c2ccc(F)cc2)nc1C(=O)NCCc1ccccc1	i	i
Cc1ccccc1NC(=O)c1nnn(-c2ccc(F)cc2)c1N	i	i
CCOc1ccc(Nc2ncnc3c2nnn3C)cc1	i	i

Assay outcomes deposited in PubChem by several laboratories.
